Source: PubChem BioAssay (EPA / NIEHS)
Activity calls are given as the source filed them. How the source made its calls: active means hit-call score of the fitted dose curve at least 0.9, where 1 is the maximum; inactive means score below 0.9.

What was measured:
[1] = read-out: catalase (CAT), CAT (gene 847); test: LTEA_HepaRG_CAT: Life Technologies and Expression Analysis (LTEA) Assay for catalase (CAT) using HepaRG (AID 2283452); details: mRNA level, 48 h; actives raise or lower the signal
How it was run: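 HepaRG cells in serum-free induction medium, 0.5% DMSO vehicle, exposed 48 h in duplicate over 8 half-log concentrations from 100 uM. CAT mRNA measured by qRT-PCR, normalized to ACTB, GAPDH, POLR2A; bidirectional fit versus DMSO.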

[2] = read-out: flavin-containing dimethylaniline monooxygenases 3 (FMO3), FMO3 (gene 2328); test: LTEA_HepaRG_FMO3: Life Technologies and Expression Analysis (LTEA) Assay for flavin-containing dimethylaniline monooxygenases 3 (FMO3) using HepaRG (AID 2283453); details: mRNA level, 48 h; actives raise or lower the signal
How it was run: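 Differentiated HepaRG cells in serum-free induction medium, exposed 48 h in duplicate to 8 half-log concentrations up to 100 uM in 0.5% DMSO. FMO3 mRNA by qRT-PCR, normalized to ACTB, GAPDH, POLR2A; bidirectional fit vs DMSO.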

[3] = read-out: Cytochrome P450 (CYP1A1), CYP1A1 (gene 1543); test: LTEA_HepaRG_CYP1A1: Life Technologies and Expression Analysis (LTEA) Assay for Cytochrome P450 (CYP1A1) using HepaRG (AID 2283454); details: mRNA level, 48 h; actives raise or lower the signal
How it was run: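 CYP1A1 transcript levels measured by Fluidigm qRT-PCR against three housekeeping genes, 48 h after chemical dosing of human HepaRG cells (highest concentration 100 uM, half-log steps, 0.5% DMSO vehicle). Gain or loss of signal fitted relative to DMSO.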

[4] = read-out: CFLAR gene, CFLAR (gene 8837); test: LTEA_HepaRG_CFLAR: Life Technologies and Expression Analysis (LTEA) Assay for CFLAR gene using HepaRG (AID 2283455); details: mRNA level, 48 h; actives raise or lower the signal
How it was run: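 Differentiated HepaRG cells in serum-free induction medium were exposed 48 h in duplicate to eight half-log concentrations up to 100 uM in 0.5% DMSO; mRNA measured by TaqMan qRT-PCR, normalized to ACTB, GAPDH, POLR2A; bidirectional fitting versus DMSO.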

[5] = read-out: Forkhead box O1 (FOXO1), FOXO1 (gene 2308); test: LTEA_HepaRG_FOXO1: Life Technologies and Expression Analysis (LTEA) Assay for Forkhead box O1 (FOXO1) using HepaRG (AID 2283456); details: mRNA level, 48 h; actives raise or lower the signal
How it was run: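 Differentiated HepaRG cells, in serum-free induction medium with 0.5% DMSO, exposed 48 h in duplicate to 8-point half-log series from 100 uM. FOXO1 mRNA measured by TaqMan qRT-PCR, normalized to ACTB, GAPDH, POLR2A; bidirectional fit versus DMSO.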

[6] = read-out: growth arrest and DNA damage 45 (GADD45A), GADD45A (gene 1647); test: LTEA_HepaRG_GADD45A: Life Technologies and Expression Analysis (LTEA) Assay for growth arrest and DNA damage 45 (GADD45A) using HepaRG (AID 2283458); details: mRNA level, 48 h; actives raise or lower the signal
How it was run: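 Differentiated HepaRG cells exposed 48 h in serum-free induction medium to 8 concentrations, top 100 uM in half-log steps, 0.5% DMSO. GADD45A mRNA quantified by qRT-PCR, normalized to ACTB, GAPDH and POLR2A; bidirectional fit versus DMSO.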

[7] = read-out: Forkhead box O3 (FOXO3), FOXO3 (gene 2309); test: LTEA_HepaRG_FOXO3: Life Technologies and Expression Analysis (LTEA) Assay for Forkhead box O3 (FOXO3) using HepaRG (AID 2283459); details: mRNA level, 48 h; actives raise or lower the signal
How it was run: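 Differentiated human HepaRG cells, 48 h post-plating, exposed in duplicate for 48 h in serum-free induction medium; 8-point half-log series from 100 uM in 0.5% DMSO. FOXO3 mRNA by TaqMan qRT-PCR, normalized to ACTB/GAPDH/POLR2A; bidirectional fit versus DMSO.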

[8] = read-out: ABC Transporter (ABCB1), ABCB1 (gene 5243); test: LTEA_HepaRG_ABCB1: Life Technologies and Expression Analysis (LTEA) Assay for ABC Transporter (ABCB1) using HepaRG (AID 2283460); details: mRNA level, 48 h; actives raise or lower the signal
How it was run: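 HepaRG cells exposed in duplicate for 48 h in serum-free induction medium to eight half-log concentrations up to 100 uM in 0.5% DMSO. ABCB1 mRNA quantified by qRT-PCR, normalised to ACTB, GAPDH and POLR2A; fitted bidirectionally versus DMSO.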

[9] = read-out: growth arrest and DNA damage 45 (GADD45B), GADD45B (gene 4616); test: LTEA_HepaRG_GADD45B: Life Technologies and Expression Analysis (LTEA) Assay for growth arrest and DNA damage 45 (GADD45B) using HepaRG (AID 2283461); details: mRNA level, 48 h; actives raise or lower the signal
How it was run: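 Transcript level quantified by Fluidigm TaqMan qRT-PCR with three housekeeping genes for normalization, analyzed for up- or down-regulation against 0.5% DMSO. HepaRG cultures dosed 48 h at eight half-log concentrations up to 100 uM, duplicates.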

[10] = read-out: ABC Transporter (ABCC3), ABCC3 (gene 8714); test: LTEA_HepaRG_ABCC3: Life Technologies and Expression Analysis (LTEA) Assay for ABC Transporter (ABCC3) using HepaRG (AID 2283462); details: mRNA level, 48 h; actives raise or lower the signal
How it was run: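 Transcript level by TaqMan qRT-PCR, normalised to three housekeeping genes, fitted in both directions relative to vehicle. Chemicals tested in duplicate at eight half-log concentrations up to 100 uM for 48 h on HepaRG cells (0.5% DMSO).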

[11] = read-out: ABC Transporter (ABCB11), ABCB11 (gene 8647); test: LTEA_HepaRG_ABCB11: Life Technologies and Expression Analysis (LTEA) Assay for ABC Transporter (ABCB11) using HepaRG (AID 2283463); details: mRNA level, 48 h; actives raise or lower the signal
How it was run: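 Differentiated human HepaRG cells in serum-free induction medium, dosed in duplicate for 48 h. Eight-point half-log series from 100 uM in 0.5% DMSO; ABCB11 mRNA by qRT-PCR, normalized to ACTB, GAPDH, POLR2A, fitted bidirectionally versus DMSO.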

[12] = read-out: ABC Transporter (ABCC2), ABCC2 (gene 1244); test: LTEA_HepaRG_ABCC2: Life Technologies and Expression Analysis (LTEA) Assay for ABC Transporter (ABCC2) using HepaRG (AID 2283464); details: mRNA level, 48 h; actives raise or lower the signal
How it was run: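 Endpoint is ABCC2 transcript level from qRT-PCR, normalized to three housekeeping genes and fitted bidirectionally relative to DMSO. Human HepaRG cells received test chemical for 48 h at up to 100 uM (8 points, half-log steps, 0.5% DMSO), duplicate wells.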

[13] = read-out: Broad substrate specificity ATP-binding cassette transporter ABCG2 (Homo sapiens) (UniProt Q9UNQ0); test: LTEA_HepaRG_ABCG2: Life Technologies and Expression Analysis (LTEA) Assay for ABC Transporter (ABCG2) using HepaRG (AID 2283465); details: mRNA level, 48 h; actives raise or lower the signal
How it was run: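 Differentiated HepaRG cells were exposed for 48 h in serum-free induction medium to 8 half-log concentrations, top 100 uM, in 0.5% DMSO. ABCG2 mRNA was measured by qRT-PCR, normalized to ACTB, GAPDH and POLR2A, with bidirectional fitting versus DMSO.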

[14] = read-out: ATP-citrate lyase (ACLY), ACLY (gene 47); test: LTEA_HepaRG_ACLY: Life Technologies and Expression Analysis (LTEA) Assay for ATP-citrate lyase (ACLY) using HepaRG (AID 2283466); details: mRNA level, 48 h; actives raise or lower the signal
How it was run: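 Differentiated HepaRG cells exposed 48 h in serum-free induction medium to eight half-log concentrations up to 100 uM in 0.5% DMSO, duplicates. Transcript measured by Fluidigm TaqMan qRT-PCR, normalized to ACTB, GAPDH, POLR2A; bidirectional fit versus DMSO.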

[15] = read-out: Peroxisomal acyl-coenzyme A oxidase 1 (ACOX1) gene, ACOX1 (gene 51); test: LTEA_HepaRG_ACOX1: Life Technologies and Expression Analysis (LTEA) Assay for Peroxisomal acyl-coenzyme A oxidase 1 (ACOX1) gene using HepaRG (AID 2283467); details: mRNA level, 48 h; actives raise or lower the signal
How it was run: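 HepaRG cells, plated 48 h then switched to serum-free induction medium, were exposed in duplicate for 48 h to 8-point half-log concentrations up to 100 uM in 0.5% DMSO. ACOX1 mRNA was measured by qRT-PCR, normalized to ACTB/GAPDH/POLR2A, and fitted bidirectionally versus DMSO.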

[16] = read-out: Alkaline Phosphatase, Placental (ALPP) gene, ALPP (gene 250); test: LTEA_HepaRG_ALPP: Life Technologies and Expression Analysis (LTEA) Assay for Alkaline Phosphatase, Placental (ALPP) gene using HepaRG (AID 2283468); details: mRNA level, 48 h; actives raise or lower the signal
How it was run: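 ALPP transcript level, measured by qRT-PCR and normalized to three housekeeping genes (ACTB, GAPDH, POLR2A), after 48 h dosing of differentiated HepaRG in serum-free induction medium. Top concentration 100 uM with half-log dilutions (8 points, 0.5% DMSO, duplicates); bidirectional fitting relative to DMSO.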

[17] = read-out: Bcl-2 (BAD) gene, BAD (gene 572); test: LTEA_HepaRG_BAD: Life Technologies and Expression Analysis (LTEA) Assay for Bcl-2 (BAD) gene using HepaRG (AID 2283469); details: mRNA level, 48 h; actives raise or lower the signal
How it was run: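 Differentiated HepaRG cells were exposed in duplicate in 0.5% DMSO for 48 h to eight-point half-log concentrations up to 100 uM. BAD mRNA was measured by Fluidigm TaqMan qRT-PCR, normalized to ACTB, GAPDH and POLR2A, and fitted bidirectionally against DMSO.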

[18] = read-out: Bcl-2 (BAX) gene, BAX (gene 581); test: LTEA_HepaRG_BAX: Life Technologies and Expression Analysis (LTEA) Assay for Bcl-2 (BAX) gene using HepaRG (AID 2283470); details: mRNA level, 48 h; actives raise or lower the signal
How it was run: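 Differentiated HepaRG cells exposed 48 h in serum-free induction medium, eight half-log concentrations from 100 uM, in duplicate, 0.5% DMSO vehicle. BAX mRNA by TaqMan qRT-PCR, normalised to ACTB, GAPDH and POLR2A.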

[19] = read-out: adenosine kinase (ADK) gene, ADK (gene 132); test: LTEA_HepaRG_ADK: Life Technologies and Expression Analysis (LTEA) Assay for adenosine kinase (ADK) gene using HepaRG (AID 2283471); details: mRNA level, 48 h; actives raise or lower the signal
How it was run: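 HepaRG (human liver), 48 h chemical exposure, 8-pt half-log series, top 100 uM, 0.5% DMSO vehicle. Readout: ADK mRNA by qRT-PCR vs housekeeping genes; bidirectional curve fit relative to DMSO baseline.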

[20] = CEETOX_H295R_TESTO: CeeTox H295R High-throughput Steroidogenesis Assay for Testosterone (TESTO) (AID 2283457); details: actives raise or lower the signal
How it was run: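 Testosterone secreted into the medium over 48 h by H295R cells (maximum passage 10) was quantified by LC-MS/MS after MTBE extraction. Fitted in both directions against DMSO, with concentrations diluted until MTT viability was ≥70%.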

Measured: AC50

Sequence of Broad substrate specificity ATP-binding cassette transporter ABCG2 (Homo sapiens) (Q9UNQ0 whole entry, looked up): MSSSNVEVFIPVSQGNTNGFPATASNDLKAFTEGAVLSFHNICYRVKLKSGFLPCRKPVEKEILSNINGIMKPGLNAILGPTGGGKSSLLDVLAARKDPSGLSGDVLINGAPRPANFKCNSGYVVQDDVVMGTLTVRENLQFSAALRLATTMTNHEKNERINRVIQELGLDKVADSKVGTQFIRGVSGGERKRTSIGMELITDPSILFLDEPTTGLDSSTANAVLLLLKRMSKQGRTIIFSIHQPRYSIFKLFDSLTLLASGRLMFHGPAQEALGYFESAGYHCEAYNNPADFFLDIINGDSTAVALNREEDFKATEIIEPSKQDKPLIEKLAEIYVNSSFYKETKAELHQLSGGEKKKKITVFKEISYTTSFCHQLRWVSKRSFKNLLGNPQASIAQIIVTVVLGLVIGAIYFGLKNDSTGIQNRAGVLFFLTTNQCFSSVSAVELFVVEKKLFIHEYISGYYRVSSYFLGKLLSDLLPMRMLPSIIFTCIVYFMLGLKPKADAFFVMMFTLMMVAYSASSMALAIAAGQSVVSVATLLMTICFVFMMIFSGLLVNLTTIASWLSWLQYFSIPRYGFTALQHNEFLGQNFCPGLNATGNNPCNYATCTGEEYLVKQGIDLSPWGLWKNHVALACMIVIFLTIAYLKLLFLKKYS

[O-][Cl+]O
not listed: [20]
inactive: all other assays above

CS(=O)(=O)NC(=O)c1cc(Oc2ccc(C(F)(F)F)cc2Cl)ccc1[N+](=O)[O-]
active: [3] 39.3 µM | [8] 0.644 µM | [11] 50 µM | [12] 6.32 µM
not listed: [20]
inactive: all other assays above

Nc1ccc(Oc2ccc(N)cc2)cc1
active: [3] 37.5 µM
not listed: [12] | [20]
inactive: all other assays above

O=P(OCCCl)(OCCCl)OCCCl
active: [3] 76 µM | [18] 9.92 µM
not listed: [20]
inactive: all other assays above

CO[C@@H]1[C@H](OC(=O)NC(=O)CCl)CC[C@]2(CO2)[C@H]1[C@@]1(C)O[C@@H]1CC=C(C)C
active: [3] 16 µM | [11] 0.286 µM
not listed: [20]
inactive: all other assays above

O=C(Oc1ccc(Br)cc1)N1CCN2CCC1CC2
active: [3] 65.1 µM | [14] 73.5 µM
not listed: [11] | [20]
inactive: all other assays above

C=CCc1ccc2c(c1)OCO2
active: [3] 50 µM
not listed: [20]
inactive: all other assays above

Oc1ccc2ccc3cccc4ccc1c2c34
active: [3] 27.5 µM | [13] 11.9 µM
not listed: [20]
inactive: all other assays above

CN(C)c1ccccc1
active: [3] 63.3 µM
not listed: [20]
inactive: all other assays above

O=[N+]([O-])c1ccc(Oc2ccc(Cl)cc2Cl)cc1
active: [2] 50 µM | [3] 22.8 µM | [11] 11.5 µM | [13] 14.5 µM
not listed: [8] | [16] | [20]
inactive: all other assays above

CC(C)N(Cc1ccccc1)C(=O)C(C)(C)C
active: [3] 50 µM | [12] 50 µM
not listed: [4]
inactive: all other assays above

CCCCCCCCn1sccc1=O
active: [1] 85.6 µM | [2] 88.9 µM | [3] 32.8 µM | [4] 78.9 µM | [10] 73.8 µM | [11] 72.1 µM | [15] 83.8 µM
not listed: [20]
inactive: all other assays above

c1ccc(C2CO2)cc1 (configuration not stated)
not listed: [20]
inactive: all other assays above

CCC12COCN1COC2
active: [3] 50 µM
not listed: [20]
inactive: all other assays above
